Data taken from the supplement of paper PMC11732987, “Enantioselective OTUD7B fragment discovery through chemoproteomics screening and high-throughput optimisation” (Communications Chemistry, 2025).

How the values were obtained:
Assay in all cases: log2 ratio of Biotin-Ahx-Ub-VS probe labelling (fragment/DMSO); higher = less target engagement (more negative = stronger competition), active = hit call of the paper (q ≤ 0.05, log2 ratio ≤ -1)
Conditions in all cases: compound concentration: 200 uM; treatment time: 3 h
OTUD6B = target: T1, OTUD6B (UniProt Q8N6M0)
T1 sequence (whole entry): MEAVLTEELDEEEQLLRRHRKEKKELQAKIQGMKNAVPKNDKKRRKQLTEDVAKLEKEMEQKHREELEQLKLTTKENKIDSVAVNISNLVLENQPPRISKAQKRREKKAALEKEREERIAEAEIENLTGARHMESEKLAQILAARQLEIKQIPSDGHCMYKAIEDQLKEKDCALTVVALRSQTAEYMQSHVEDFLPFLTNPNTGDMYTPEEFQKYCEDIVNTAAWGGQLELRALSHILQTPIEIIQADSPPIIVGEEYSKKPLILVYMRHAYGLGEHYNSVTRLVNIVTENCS
Method in brief: (§1)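 Global-median-normalised Spectronaut label-free quantities were compared by unpaired t-test, and values are average log2 ratios of fragment over vehicle. Only proteins with ≥2 unique peptides were used. HEK293T lysate (495 µg per sample) was treated in triplicate with fragment at 200 µM or vehicle for 3 h and then with Biotin-Ahx-Ub-VS at 0.5 µM final for 1 h. Labelled DUBs were then NeutrAvidin-enriched, digested with LysC and trypsin, and run by diaPASEF LC-MS/MS.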

OTUD7B = target: T2, OTUD7B (UniProt Q6GQQ9)
T2 sequence (whole entry): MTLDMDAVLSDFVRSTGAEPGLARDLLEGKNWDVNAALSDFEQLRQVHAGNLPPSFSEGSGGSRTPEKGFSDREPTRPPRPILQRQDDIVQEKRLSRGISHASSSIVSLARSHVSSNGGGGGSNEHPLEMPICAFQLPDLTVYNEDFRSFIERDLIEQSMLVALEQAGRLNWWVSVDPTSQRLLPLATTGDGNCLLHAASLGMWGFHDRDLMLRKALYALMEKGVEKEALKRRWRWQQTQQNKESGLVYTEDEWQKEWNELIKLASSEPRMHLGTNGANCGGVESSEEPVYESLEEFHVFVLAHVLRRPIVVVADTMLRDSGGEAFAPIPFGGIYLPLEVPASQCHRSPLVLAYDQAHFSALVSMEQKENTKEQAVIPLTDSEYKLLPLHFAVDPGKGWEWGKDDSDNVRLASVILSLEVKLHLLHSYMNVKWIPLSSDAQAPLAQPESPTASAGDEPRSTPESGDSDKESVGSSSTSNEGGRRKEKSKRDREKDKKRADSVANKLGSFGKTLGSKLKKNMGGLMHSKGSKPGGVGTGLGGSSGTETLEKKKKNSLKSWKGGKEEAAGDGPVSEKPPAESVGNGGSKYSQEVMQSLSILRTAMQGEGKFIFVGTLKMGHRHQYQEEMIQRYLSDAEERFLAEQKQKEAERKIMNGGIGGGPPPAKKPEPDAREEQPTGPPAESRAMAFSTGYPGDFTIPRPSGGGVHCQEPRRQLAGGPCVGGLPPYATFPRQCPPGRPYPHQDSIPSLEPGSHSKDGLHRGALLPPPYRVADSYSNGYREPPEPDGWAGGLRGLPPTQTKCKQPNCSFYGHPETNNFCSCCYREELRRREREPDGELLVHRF
Method in brief: as §1

PRPF8 = PRPF8 (UniProt Q6P2Q9)
Method in brief: as §1

PSMD7 = target: T3, PSMD7 (UniProt P51665)
T3 sequence (whole entry): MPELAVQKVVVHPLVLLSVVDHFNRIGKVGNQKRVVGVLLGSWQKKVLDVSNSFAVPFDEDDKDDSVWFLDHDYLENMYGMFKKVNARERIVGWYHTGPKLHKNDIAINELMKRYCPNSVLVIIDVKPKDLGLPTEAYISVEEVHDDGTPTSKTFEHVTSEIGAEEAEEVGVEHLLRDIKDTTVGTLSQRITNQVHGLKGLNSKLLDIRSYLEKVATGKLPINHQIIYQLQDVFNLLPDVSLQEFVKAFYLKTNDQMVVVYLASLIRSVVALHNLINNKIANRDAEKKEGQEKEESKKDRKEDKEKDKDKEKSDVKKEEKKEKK
Method in brief: as §1

UCHL1 = UCHL1 (UniProt P09936)
Chain of UCHL1 (P09936 whole entry, looked up): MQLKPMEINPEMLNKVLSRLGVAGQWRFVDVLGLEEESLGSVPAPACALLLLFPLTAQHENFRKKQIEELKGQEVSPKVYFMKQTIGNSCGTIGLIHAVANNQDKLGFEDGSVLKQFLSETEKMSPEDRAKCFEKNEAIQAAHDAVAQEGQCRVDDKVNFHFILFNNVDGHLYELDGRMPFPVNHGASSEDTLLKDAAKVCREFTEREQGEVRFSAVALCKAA
Method in brief: as §1

UCHL3 = target: T4, UCHL3 (UniProt P15374)
T4 sequence (whole entry): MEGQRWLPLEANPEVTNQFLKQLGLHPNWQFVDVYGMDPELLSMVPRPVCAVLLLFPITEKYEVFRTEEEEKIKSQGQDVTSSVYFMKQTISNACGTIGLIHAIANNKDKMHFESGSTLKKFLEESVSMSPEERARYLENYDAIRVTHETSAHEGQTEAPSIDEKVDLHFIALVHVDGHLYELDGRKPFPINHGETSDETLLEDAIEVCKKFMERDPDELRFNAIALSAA
Method in brief: as §1

UCHL5 = target: T5, UCHL5 (UniProt Q9Y5K5)
T5 sequence (whole entry): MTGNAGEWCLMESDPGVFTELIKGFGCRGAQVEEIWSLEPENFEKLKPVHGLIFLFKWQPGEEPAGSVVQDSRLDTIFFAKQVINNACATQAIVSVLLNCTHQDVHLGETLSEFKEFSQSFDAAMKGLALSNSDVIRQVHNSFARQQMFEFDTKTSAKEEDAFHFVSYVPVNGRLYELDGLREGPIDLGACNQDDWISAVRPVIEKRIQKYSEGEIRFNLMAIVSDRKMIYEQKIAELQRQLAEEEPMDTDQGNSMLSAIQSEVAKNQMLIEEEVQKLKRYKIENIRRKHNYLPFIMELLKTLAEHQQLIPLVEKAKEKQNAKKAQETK
Method in brief: as §1

USP10 = USP10 (UniProt Q14694)
Chain of USP10 (Q14694 whole entry): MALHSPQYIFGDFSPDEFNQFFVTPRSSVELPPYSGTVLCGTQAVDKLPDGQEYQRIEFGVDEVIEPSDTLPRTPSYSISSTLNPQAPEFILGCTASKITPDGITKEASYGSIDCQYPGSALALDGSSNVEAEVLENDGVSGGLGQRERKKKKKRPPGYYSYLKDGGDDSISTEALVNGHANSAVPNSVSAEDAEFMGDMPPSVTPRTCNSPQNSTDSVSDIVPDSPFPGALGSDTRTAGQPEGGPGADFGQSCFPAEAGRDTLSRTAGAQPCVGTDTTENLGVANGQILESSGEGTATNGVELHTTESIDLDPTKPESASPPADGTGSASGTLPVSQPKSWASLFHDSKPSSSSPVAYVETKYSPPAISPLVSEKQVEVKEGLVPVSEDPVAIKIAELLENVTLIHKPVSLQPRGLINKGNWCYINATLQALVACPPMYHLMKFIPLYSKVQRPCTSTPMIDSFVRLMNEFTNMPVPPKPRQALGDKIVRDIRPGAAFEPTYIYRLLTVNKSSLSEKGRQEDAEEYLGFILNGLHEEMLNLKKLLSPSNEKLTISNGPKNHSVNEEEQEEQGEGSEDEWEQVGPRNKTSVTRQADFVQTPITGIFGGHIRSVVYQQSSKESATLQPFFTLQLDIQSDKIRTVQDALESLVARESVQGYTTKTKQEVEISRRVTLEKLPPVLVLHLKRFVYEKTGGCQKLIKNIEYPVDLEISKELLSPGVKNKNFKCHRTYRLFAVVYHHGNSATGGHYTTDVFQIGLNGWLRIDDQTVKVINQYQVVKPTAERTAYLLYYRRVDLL
Method in brief: as §1

USP15 = target: T6, USP15 (UniProt Q9Y4E8)
T6 sequence (whole entry): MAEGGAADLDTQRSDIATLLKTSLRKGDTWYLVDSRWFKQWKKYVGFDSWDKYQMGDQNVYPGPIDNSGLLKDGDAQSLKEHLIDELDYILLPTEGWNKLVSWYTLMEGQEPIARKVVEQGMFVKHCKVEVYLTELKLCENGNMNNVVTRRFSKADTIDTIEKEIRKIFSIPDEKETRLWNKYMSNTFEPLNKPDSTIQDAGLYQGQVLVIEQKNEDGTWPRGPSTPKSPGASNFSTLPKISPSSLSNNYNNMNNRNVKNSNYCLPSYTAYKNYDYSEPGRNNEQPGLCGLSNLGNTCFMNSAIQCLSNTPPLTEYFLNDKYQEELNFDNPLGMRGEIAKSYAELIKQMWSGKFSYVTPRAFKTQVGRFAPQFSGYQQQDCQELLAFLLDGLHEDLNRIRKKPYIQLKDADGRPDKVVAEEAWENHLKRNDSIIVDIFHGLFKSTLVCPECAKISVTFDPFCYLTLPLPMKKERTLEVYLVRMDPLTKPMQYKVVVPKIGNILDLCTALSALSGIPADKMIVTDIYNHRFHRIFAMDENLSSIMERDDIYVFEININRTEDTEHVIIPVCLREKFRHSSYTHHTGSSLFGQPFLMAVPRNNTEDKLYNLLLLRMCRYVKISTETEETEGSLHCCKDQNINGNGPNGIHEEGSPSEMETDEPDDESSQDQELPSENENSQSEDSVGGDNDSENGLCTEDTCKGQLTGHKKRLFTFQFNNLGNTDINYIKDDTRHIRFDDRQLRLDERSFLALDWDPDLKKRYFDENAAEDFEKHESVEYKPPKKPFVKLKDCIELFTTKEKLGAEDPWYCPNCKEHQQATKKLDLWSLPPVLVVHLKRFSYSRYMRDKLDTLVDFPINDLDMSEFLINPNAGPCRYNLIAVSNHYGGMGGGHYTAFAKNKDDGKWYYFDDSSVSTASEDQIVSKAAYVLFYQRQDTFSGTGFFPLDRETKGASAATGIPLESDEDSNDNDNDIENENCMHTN
Method in brief: as §1

USP16 = USP16 (UniProt Q9Y5T5)
Chain of USP16 (Q9Y5T5 whole entry, looked up): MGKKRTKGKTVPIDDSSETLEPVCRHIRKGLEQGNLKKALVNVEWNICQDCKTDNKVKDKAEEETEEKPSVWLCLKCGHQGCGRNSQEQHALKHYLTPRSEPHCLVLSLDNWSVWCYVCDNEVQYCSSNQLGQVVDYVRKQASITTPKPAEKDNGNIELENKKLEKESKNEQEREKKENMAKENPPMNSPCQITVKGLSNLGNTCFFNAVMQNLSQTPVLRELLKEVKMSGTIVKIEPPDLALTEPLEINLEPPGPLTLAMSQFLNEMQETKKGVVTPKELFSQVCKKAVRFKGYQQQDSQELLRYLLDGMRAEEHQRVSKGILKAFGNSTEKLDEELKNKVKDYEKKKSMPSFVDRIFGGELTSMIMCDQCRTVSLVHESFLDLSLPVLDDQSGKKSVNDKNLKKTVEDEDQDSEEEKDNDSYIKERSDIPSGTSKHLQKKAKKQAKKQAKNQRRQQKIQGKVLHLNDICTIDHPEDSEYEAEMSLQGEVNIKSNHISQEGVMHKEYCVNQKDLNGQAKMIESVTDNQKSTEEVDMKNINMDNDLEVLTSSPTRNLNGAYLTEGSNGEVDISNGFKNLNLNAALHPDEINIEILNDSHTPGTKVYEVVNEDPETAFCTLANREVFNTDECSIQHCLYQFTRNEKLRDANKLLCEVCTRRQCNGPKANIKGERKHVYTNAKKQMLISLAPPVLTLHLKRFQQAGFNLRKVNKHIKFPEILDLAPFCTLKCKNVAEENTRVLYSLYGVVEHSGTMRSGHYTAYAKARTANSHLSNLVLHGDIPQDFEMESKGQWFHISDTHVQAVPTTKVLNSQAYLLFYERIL
Method in brief: as §1

Measured: log2 ratio of Biotin-Ahx-Ub-VS probe labelling

Cc1nc(CN2CCN(C(=O)CCl)CC2)cs1
active: UCHL1 -1.72
inactive: OTUD6B -0.238 | OTUD7B -0.265 | PRPF8 0.211 | PSMD7 -0.333 | UCHL3 -0.051 | UCHL5 -0.0894 | USP10 -0.0627 | USP15 -0.32 | USP16 -0.55
